{"source": "PubChem BioAssay (NCATS)", "note": "Inconclusive results are not listed. Entries that show only a call come without a potency. Unmarked numbers belong to inactive results. The source made the active and inactive calls. Calls come from the whole dose curve; as a rule, active = well fitted inhibition curve with a large enough effect; inconclusive = small, poorly fitted or top-dose-only effect; inactive = flat fitted curve, though single readings scatter.", "data": [{"test": "P-glycoprotein substrates identified in KB-8-5-11 adenocarcinoma cell line, qHTS therapeutic library screen (AID 1346987); note: nearly all actives have a fitted effect of over 65% in size; note: potency is the fitted concentration of half-maximal effect", "settings": "KB-8-5-11 (P-gp overexpressing) viability, CellTiter-Glo, 72 h; series mostly up to 44.5 µM", "in_short": "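Human cervical adenocarcinoma KB-8-5-11 cells, selected in colchicine to over-express P-gp and assayed without it, were exposed for 72 h to titrated compounds. An ATP-based luminescent viability signal gave AC50.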", "values": [{"compound": "CC1(C)C2CC=C(COC3OC(COC4OCC(O)(CO)C4O)C(O)C(O)C3O)C1C2", "note": "(stereo not drawn)", "Potency": "inactive"}, {"compound": "O=C(Nc1ccc(S(=O)(=O)Nc2ccccc2Cl)c(Cl)c1)c1ccccn1", "Potency": "inactive"}, {"compound": "Cc1ccc(S(=O)(=O)c2ccc([N+](=O)[O-])o2)cc1", "Potency": "4.61 µM (active)"}, {"compound": "CC1=CC(=O)CC(C)(C)C1/C=C/C(C)O[C@@H]1O[C@H](CO)[C@@H](O)[C@H](O)[C@H]1O[C@@H]1OC[C@](O)(CO)[C@H]1O", "note": "(stereo partly drawn)", "Potency": "inactive"}, {"compound": "CC[C@H]1OC(=O)[C@](C)(F)C(=O)[C@H](C)[C@@H](O[C@@H]2O[C@H](C)C[C@H](N(C)C)[C@H]2O)[C@](C)(OC)C[C@@H](C)C(=O)[C@@H](C)[C@H]2N(CCCCn3cc(-c4cccc(N)c4)nn3)C(=O)O[C@]12C", "Potency": "inactive"}, {"compound": "CCNC(=O)Nc1ncc(-c2cc(-c3c(C)cc(OC)cc3C)nc(-c3cnccn3)n2)s1", "Potency": "inactive"}, {"compound": "CCC(=O)O[C@H]1C(C)(C)[C@H]([C@@H](O)C(=O)OC)[C@]2(C)C(=O)[C@@]1(O)[C@H]1O[C@]13C1CC(=O)O[C@@H](c4ccoc4)[C@]1(C)CCC32", "note": "(stereo partly drawn)", "Potency": "inactive"}, {"compound": "CC1OC(OC2C(CO)OC(OCC3OC(OC(=O)C45CCC(C)(C)CC4C4=CCC6C7(C)CCC(OC8OC(CO)C(O)C(OC9OC(CO)C(O)C(O)C9O)C8O)C(C)(C)C7CCC6(C)C4(C)CC5)C(O)C(O)C3O)C(O)C2O)C(O)C(O)C1OC1OC(CO)C(O)C(O)C1O", "note": "(stereo not drawn)", "activity change, negative = cytotoxicity": "9.79% [at 9.29 µM]"}]}]}
